This passage reports growth inhibition results from PubChem BioAssay (NCI).

This is part of a sample that, as a whole, favours compounds with a hit. Of some 79,000 tested, about 15% had one in any assay. Unmarked numbers belong to inactive results. The source made the active and inactive calls. No stated cut-off is given here; in the data, active means growth inhibition above about 70%; inactive means the rest.

A short description of this experiment: NCI Yeast Anticancer Drug Screen. Data for the mec2-1 strain (AID 157). Conditions: S. cerevisiae mec2-1 strain, at 100.0 µM, hits give high values. Put shortly:
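Yeast mec2-1 mutant treated with compound. Readout: growth inhibition vs vehicle controls.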
On to `CN(C)CC(CN(C)C)C(=O)/C=C/c1ccc(Cl)cc1Cl`, for which the growth inhibition was 98% (active).

On to `c1ccc2c(c1)ccn2CCc1c[nH]c2ccccc12`, for which the growth inhibition was 96% (active).

For the compound `Cc1ccccc1NC(=O)c1c(C)oc2c1C(=O)c1ccccc1C2=O`, the growth inhibition was 92% (active).

Turning to `CC(C)OC(=O)NNc1c(Cl)cc(Cl)cc1Cl`, the growth inhibition was 0%.

As to `COc1ccc2nc3cccc([N+](=O)[O-])c3c(NCCNCCO)c2c1`, the growth inhibition is 97% (active).

Consider `COc1ccc2c(c1)CCCC(Br)C2=O` (configuration not stated), for which the growth inhibition is 97% (active).

For `CCC(OC(C)=O)C1CC(C(C)C)CCC1C` (configuration not stated), the growth inhibition was 76% (active).

Turning to `O=S(=O)(c1cccc(C(F)(F)F)c1)N1c2ccccc2-n2cccc2C1c1cccnc1` (configuration not stated), the growth inhibition is 89% (active).

`c1ccc(-c2cc(C3CO3)c3ccccc3n2)cc1` (configuration not stated): the growth inhibition is 98% (active).

With `COc1ccc(/C=C2\SC(=S)N(/C=C3\C(=O)N(c4ccccc4)N=C3C)C2=O)cc1OC`, the growth inhibition is 80% (active).

Turning to `CC1=CC(=C(c2ccc(N)c(C)c2)c2ccc(N)c(C)c2)C=CC1=N`, the growth inhibition was 96% (active).

As to `CC1C(c2ccccc2)SC(=N)N1C` (configuration not stated), the growth inhibition was -1%.

Regarding `CC(/C=C/c1ccc([N+](=O)[O-])o1)=N/N1CC(CN2CCOCC2)OC1=O` (configuration not stated), the growth inhibition is 94% (active).

On to `C=CC(C)(C)N1C(=O)C(C(C)=O)=C(O)C1Cc1c[nH]c2ccccc12` (configuration not stated), for which the growth inhibition is 88% (active).

Turning to `O=C1c2cccc3cccc(c23)C(=O)N1CCNCCN1C(=O)c2cccc3cccc(c23)C1=O`, the growth inhibition was 5%.

For the compound `Cc1ccc([N+](=O)[O-])c2c(NCCC[N+](C)(C)[O-])c3ccccc3nc12`, the growth inhibition is 82% (active).

`COC(=O)C(Cc1c[nH]c2ccccc12)N1CN(C)c2ccccc2C1=O` (configuration not stated): the growth inhibition is 99% (active).
